High-throughput results deposited in PubChem BioAssay by National Center for Advancing Translational Sciences (NCATS).
VDR inh: vitamin D3 receptor (human) inhibition; P11473; Potency, µM, for inactives: max response, negative = inhibition, usual class: inhibitors; actives 0.93% (n = 400,000); AID 504847; VDR-SRC2-3 peptide fluorescence polarization, 2 h; also: potency is read from the fitted curve at half-maximal effect; % is scaled to controls: 0 for no effect and ±100 for the full control effect
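Inhibition of the VDR/SRC2-3 peptide interaction is quantified by fluorescence polarization. Compounds (23 nl, pintool) incubate with the reagents for 2 hours at ambient room temperature.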
PTAP TSG101 blk: blocks PTAP/TSG101 interaction to inhibit HIV-1 budding | 340,000 tested, under 10 active | Q99816 | AID 493005 | Potency, µM (series often up to 115 µM), without a hit: at the highest dose activity change, negative = inhibition, usual class: inhibitors | Fluorescence polarization, FITC-PTAP peptide / Tsg101 binding; active = well fitted inhibition curve with a large enough effect in the main read-out, with a control signal flat, not every such curve was filed as active; inconclusive = small, poorly fitted or top-dose-only effect, or effect the other way, or a change in a side signal; inactive = no such curve, though single readings can be large or run the other way; also: potency is read from the fitted curve at half-maximal effect; % of control where 0% means no effect
Target sequence (Q99816 whole entry, looked up): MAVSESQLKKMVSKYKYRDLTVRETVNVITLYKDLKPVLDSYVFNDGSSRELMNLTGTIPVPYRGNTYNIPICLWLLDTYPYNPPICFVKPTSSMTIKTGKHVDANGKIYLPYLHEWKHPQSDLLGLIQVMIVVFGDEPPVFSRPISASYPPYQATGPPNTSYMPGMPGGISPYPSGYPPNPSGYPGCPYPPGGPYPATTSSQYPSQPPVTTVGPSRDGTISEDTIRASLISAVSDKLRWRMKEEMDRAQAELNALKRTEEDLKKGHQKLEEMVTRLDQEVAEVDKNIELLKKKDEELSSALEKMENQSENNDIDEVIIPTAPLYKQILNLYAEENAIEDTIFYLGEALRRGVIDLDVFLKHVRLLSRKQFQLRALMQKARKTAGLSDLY
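Steps: Tsg101 binding domain dispensed (10 uM final), compounds pinned in DMSO, FITC-labeled PTAP-motif peptide added (50 nM final); after 20 min binding at room temperature, polarization measured.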
PLK1 PBD inh: blocks phosphopeptide binding to human PLK1 polo-box domain; Plk1 PBD binding of FITC phosphopeptide, fluorescence polarization; Potency, µM, inactives show max response, negative = inhibition, most hits filed as inhibitors; actives 2.8% (n = 360,000); AID 720504; also: potency is read from the fitted curve at half-maximal effect; series mostly up to about 57 µM; % is scaled to controls: 0 for no effect and ±100 for the full control effect; nearly all actives have a fitted effect of over 65% in size
TSHR antagonist: human thyrotropin receptor antagonism; P16473; TSHR-expressing cells, TSH-stimulated cAMP HTRF, 2 h; stronger effect = lower value; activity change, negative = inhibition, % at 11.5 µM; actives 0.2% (n = 330,000); AID 504810;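 active = activity change below a set negative limit, meaning inhibition stronger than a set level, cut at about -70% in these data; inconclusive = activity change between two set negative limits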; also: % is scaled to controls: 0 for no effect and ±100 for the full control effect
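Inhibition of cAMP made by TSHR-expressing cells under TSH stimulation (4nM final, EC80; 2 h, 37 deg C) is quantified with a one-step lysis HTRF kit, anti-cAMP cryptate versus cAMP-d2.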
uPA surface inh: inhibitors of cell surface uPA generation; AID 540303; Potency, µM (series often up to 38.3 µM), for inactives: at the highest dose activity change, negative = inhibition, actives largely listed as inhibitors; cell surface uPA generation assay, qHTS; actives 0.31% (n = 330,000); active = well fitted inhibition curve with a large enough effect; inconclusive = small, poorly fitted or top-dose-only effect; inactive = no such curve, though single readings can be large or run the other way; tested in mouse RAW 264.7 cells; also: potency is read from the fitted curve at half-maximal effect; % is scaled to controls: 0 for no effect and ±100 for the full control effect; nearly all actives have a fitted effect of over 55% in size
Numbers without * were called inactive; ? = inconclusive; nt = not tested or not shown; ! = not active in a repeat. Sampled rows, rich in hits. Any-hit rate of the full collection: about 3.1%. Unless noted, calls follow the shape of the dose curve; as a rule, active = well fitted curve in the direction sought with a large enough effect; inconclusive = small, poorly fitted or top-dose-only effect, or another doubt; inactive = no such curve, though single readings can be large; an effect the other way counts as inactive or inconclusive.

SMILES	VDR inh	PTAP TSG101 blk	PLK1 PBD inh	TSHR antagonist	uPA surface inh
Cc1nc([N+](=O)[O-])c(Br)n1CC(=O)c1ccc(F)cc1	6%	-3%	?	-4	-13%
Cc1ccc(N(CC(=O)NCc2ccc3c(c2)OCO3)C(=O)CCC(=O)Nc2ccccn2)cc1	-9%	0%	-11%	-5	-2%
CC(=O)N1CC23C=CC(CC2CC12CCCCCC2)O3 (stereo not drawn)	?	-11%	8.4µM*	18	-2%
N=C(N)n1c(N)nc2ccccc2c1=O	-3%	-6%	-1%	14	23%
CS(=O)(=O)N1CCN(c2ccccc2NC(=O)c2ccc([N+](=O)[O-])o2)CC1	?	-4%	3.4µM*	-5	-12%
COc1ccc(S(=O)(=O)N2c3ccc(Cl)cc3[C@](O)(c3ccccc3Cl)[C@@H]2C(=O)N2CCC[C@H]2C(N)=O)cc1OC	-12%	nt	nt	nt	nt
c1ccc(CNc2ccnc(-c3cccnc3)n2)cc1	40µM*	nt	nt	nt	nt
O=C(NCCc1csc(-c2ccccc2)n1)c1ccco1	?	-4%	11µM*	-6	-2%
COc1ccc(Cl)cc1NC(=S)N(CCCN1CCOCC1)Cc1cn(C)c2ccccc12	?	0%	6µM*	0	-5%
Fc1ccccc1N1CCN(c2nccn3nc(-c4ccc(Br)cc4)cc23)CC1	-4%	nt	nt	nt	nt
CC(=O)NC1C(=O)N(CCc2ccccc2)c2ccc(Br)cc21 (stereo not drawn)	5%	-8%	-6%	11	-1%
CC1(C)O[C@H]2CC(=O)OC[C@@]23C1CC(=O)[C@]1(C)C3CC[C@@]2(C)[C@H](c3ccoc3)OC(=O)[C@H]3O[C@]321 (stereo partly drawn)	-5%	-3%	-3%	9	-6%
CCC1=NN2C(=N)/C(=C\c3cccn3-c3ccc(Cl)cc3)C(=O)N=C2S1	-2%	-8%	?	-4	6%
Nc1c(Cl)cc(C2=NCCn3c2c2ccc([N+](=O)[O-])cc2[n+]3[O-])cc1Cl	-3%	-2%	-4%	-5	4µM*
O=C(Nc1cccc2cccnc12)c1ccc(F)cc1	5%	nt	nt	nt	nt
CCCN(CCC)C(=O)c1cc([N+](=O)[O-])cc2c1-c1ccc([N+](=O)[O-])cc1C2=C(C#N)C#N	40µM*	1%	?	11	?
O=C(CSc1nnc(COc2ccccc2)o1)Nc1cc(C(F)(F)F)ccc1Cl	-1%	nt	nt	nt	nt
Cc1cccc(N2C(=O)CSC23C(=O)N(CC(=O)NCCc2ccccc2)c2ccccc23)c1 (stereo not drawn)	-1%	nt	nt	nt	nt
CC(=O)c1cccc(NS(=O)(=O)c2ccc(N/C=C/C(=O)c3ccc(F)cc3)cc2)c1	-7%	-5%	0%	-73*	?
CCN(C(=O)C(C)N1C(=O)/C(=C/c2ccco2)SC1=S)C1CCS(=O)(=O)C1 (stereo not drawn)	4%	-3%	19µM*	-7	?
COc1ccc(-c2nnn(CC(=O)N(CC(=O)NC3CCCC3)c3ccccc3)n2)cc1OC	79µM*	1%	3.8µM*	-7	1%
CCOc1ccc(C(=S)N2CCCC2)cc1OC	8%	-2%	-7%	6	-4%
Cc1ccc2c(c1)COc1c3ccc(C(=O)O)cc3nn1-2	-14%	nt	-1%	-9	?
COc1ccc(C=O)cc1CSc1ccccn1	4%	1%	24µM*	0	4%
O=C(NCc1cccc(Cl)c1)C1CCCN(c2nn3cc(-c4ccc(F)cc4)nc3s2)C1 (stereo not drawn)	-5%	nt	nt	nt	nt
CN(C)c1ccc(C(=S)N2CCN(c3ccccc3)CC2)cc1	13%	-1%	-5%	-19	-1%
Cc1ccc(OCCOC(=O)c2nc3nccc(C)n3n2)cc1	?	11%	27µM*	1	2%
CCC(C(=O)Nc1ccccc1Cl)n1nc(C)c2c(C)n(-c3ccccc3)nc2c1=O (stereo not drawn)	-10%	-1%	21µM*	-16	0%
O=C(c1ccco1)N1CCC[C@@]2(CCN(c3cccc(-c4ccccc4)c3)C2)C1	28µM*	nt	nt	nt	nt
